# Several values for one entry are separate records, joined by “and”; a condition that tells them apart may be missing. Equal values may be shown once. Results filed as inconclusive are left out. A call without a number means that no potency is given here. Activity calls are given as the source filed them. Calls come from the whole dose curve; as a rule, active = well fitted curve in the direction sought with a large enough effect; inconclusive = small, poorly fitted or top-dose-only effect, or another doubt; inactive = no such curve, though single readings can be large; an effect the other way counts as inactive or inconclusive. Residues, ends and D or L forms follow the SMILES beside them. *: point of attachment. Cbz = O=C(OCc1ccccc1)*
# Assays:
# [1] = Cellular Toxicity (caspase-3) H-4-II-E (AID 663);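 note: cells exposed to compound for 16 hr before readout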
# Outline: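 Caspase 3/7 activation measured by luminescent aminoluciferin substrate cleavage after 16 hr compound treatment of H-4-II-E cells in complete medium. Increase normalized between DMSO (basal) and 100 uM tamoxifen (100%); Hill-equation AC50 from concentration-response.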
# [2] = Cellular Toxicity (caspase-3) Hek293 (AID 664);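 note: cells exposed to compound for 16 h at 37 °C before readout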
# Outline: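 Luminescent Caspase-Glo 3/7 readout (aminoluciferin release) in HEK293 cells after 16 h compound treatment, 37 °C. Normalization: DMSO = basal, 100 uM tamoxifen = 100% stimulation. Concentration-response fitted with standard Hill equation for AC50.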
# [3] = Cellular Toxicity (caspase-3) N2a (AID 665);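 note: compound exposure lasted 16 h at 37 °C before readout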
# Source text: NIH Chemical Genomics Center [NCGC]
# NIH Molecular Libraries Screening Centers Network [MLSCN]
# National Institutes of Environmental Health Sciences [NIEHS]
# National Toxicology Program [NTP]
# We have developed a 1536-well cell-based assay for quantitative high throughput screening (qHTS) against a number of cell lines to determine in vitro caspase 3/7 activity of small molecules. This particular assay uses the N2a cell line which is derived from mouse neuroblastoma.
# NCGC Assay Protocol Summary:
# The Caspase-Glo 3/7 assay (Promega) is a homogeneous method to measure caspase-3 and caspase-7 activities in cultured cells. The quantitation of caspase 3/7 activity is based on the cleavage of a peptide-aminoluciferin substrate. […]
# Using the Caspase-Glo 3/7 assay, the amount of caspase 3/7 activity was measured in the N2a cells with complete culture medium following compound treatment for 16 hours. […] Library compounds were measured for their ability to cause the activation of caspase 3/7 in the cell line, as reflected by an increase in luminescence signal, in a concentration-dependent manner. […] AC50 values were determined from concentration-response data modeled with the standard Hill equation. […]
# 8. Detection; Luminescence; Viewlux plate reader
# Keywords: caspase 3/7, apoptosis, mouse N2a cell line, luminescence, NTPHTS, NTPHTS_NCGC, NIEHS, EPA, DSSTox, MLSMR, MLSCN, NIH Roadmap, qHTS, NCGC
# [4] = Cellular Toxicity (caspase-3) NIH 3T3 (AID 666);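 note: caspase signal read after 16 h compound exposure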
# Outline: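 NIH 3T3, 1000 cells/well, 5 hr settle then 16 hr compound at 37°C; Caspase-Glo 3/7, 20 min RT, luminescence. DMSO = basal, 100 uM tamoxifen = 100%. Hill-equation AC50, qHTS.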
# [5] = Cellular Toxicity (caspase-3) Renal Proximal Tubule (AID 667);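 note: cells exposed to compound for 16 hours at 37 °C before detection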
# Outline: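 Freshly isolated primary rat kidney proximal tubule cells, 1000/well, treated 16 hr at 37 °C, then Caspase-Glo 3/7 luminescence after 1 hr. Normalized to DMSO and 10 uM staurosporine; AC50 from Hill fit.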
# [6] = target: Cytochrome P450 2C9 (Homo sapiens) (UniProt P11712); experiment: qHTS Assay for Inhibitors and Substrates of Cytochrome P450 2C9 (AID 883); note: nearly all actives have a fitted effect of over 60% in size
# Chain of Cytochrome P450 2C9 (Homo sapiens) (P11712 whole entry, looked up): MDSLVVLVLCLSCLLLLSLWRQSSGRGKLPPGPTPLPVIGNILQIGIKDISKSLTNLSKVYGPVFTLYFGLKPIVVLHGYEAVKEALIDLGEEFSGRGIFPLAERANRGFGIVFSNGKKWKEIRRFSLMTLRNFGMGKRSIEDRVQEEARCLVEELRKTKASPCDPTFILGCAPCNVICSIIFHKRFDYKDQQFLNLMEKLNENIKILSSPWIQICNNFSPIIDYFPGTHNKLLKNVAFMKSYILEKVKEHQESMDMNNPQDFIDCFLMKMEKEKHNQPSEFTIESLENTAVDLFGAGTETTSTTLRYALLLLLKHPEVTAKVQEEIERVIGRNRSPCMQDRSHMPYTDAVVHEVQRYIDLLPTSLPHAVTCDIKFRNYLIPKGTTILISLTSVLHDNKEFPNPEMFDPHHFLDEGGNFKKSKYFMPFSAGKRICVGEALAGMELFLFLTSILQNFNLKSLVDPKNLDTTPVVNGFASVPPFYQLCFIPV
# Outline: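 Turnover of Luciferin-H (100uM, KM) by 10nM human CYP2C9 was measured over 60 min at 37C with NADPH regeneration; inhibitors and some substrates reduce luminescence. Data normalized to sulphaphenazole 57uM.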
# [7] = target: Cytochrome P450 2D6 (Homo sapiens) (UniProt P10635); experiment: qHTS Assay for Inhibitors and Substrates of Cytochrome P450 2D6 (AID 891); note: nearly all actives have a fitted effect of over 60% in size; note: potency is the fitted concentration of half-maximal effect
# Chain of Cytochrome P450 2D6 (Homo sapiens) (P10635 whole entry, looked up): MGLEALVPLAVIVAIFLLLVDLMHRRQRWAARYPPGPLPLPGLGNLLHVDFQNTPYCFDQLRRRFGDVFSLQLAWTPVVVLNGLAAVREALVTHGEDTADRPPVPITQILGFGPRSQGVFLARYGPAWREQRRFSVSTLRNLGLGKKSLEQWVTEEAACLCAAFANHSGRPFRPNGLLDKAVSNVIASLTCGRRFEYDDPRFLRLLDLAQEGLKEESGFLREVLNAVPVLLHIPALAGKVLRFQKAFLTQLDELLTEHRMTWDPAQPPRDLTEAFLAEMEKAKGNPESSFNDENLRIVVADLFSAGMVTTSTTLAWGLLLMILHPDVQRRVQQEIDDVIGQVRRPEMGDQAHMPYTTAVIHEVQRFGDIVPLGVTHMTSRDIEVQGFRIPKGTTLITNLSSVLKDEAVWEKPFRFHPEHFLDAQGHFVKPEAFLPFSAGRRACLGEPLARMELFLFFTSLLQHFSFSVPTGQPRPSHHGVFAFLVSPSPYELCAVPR
# Outline: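 Luminescent read-out of luciferin formed by 5 nM human CYP2D6 demethylating 30 uM Luciferin-ME EGE (Km level) over 60 min at room temperature after NADPH regeneration addition. Data normalized to full inhibition by 1.43 uM quinidine.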
# [8] = target: Cytochrome P450 3A4 (Homo sapiens) (UniProt P08684); experiment: qHTS Assay for Inhibitors and Substrates of Cytochrome P450 3A4 (AID 884); note: nearly all actives have a fitted effect of over 50% in size; note: potency is the fitted concentration of half-maximal effect
# Chain of Cytochrome P450 3A4 (Homo sapiens) (P08684 whole entry, looked up): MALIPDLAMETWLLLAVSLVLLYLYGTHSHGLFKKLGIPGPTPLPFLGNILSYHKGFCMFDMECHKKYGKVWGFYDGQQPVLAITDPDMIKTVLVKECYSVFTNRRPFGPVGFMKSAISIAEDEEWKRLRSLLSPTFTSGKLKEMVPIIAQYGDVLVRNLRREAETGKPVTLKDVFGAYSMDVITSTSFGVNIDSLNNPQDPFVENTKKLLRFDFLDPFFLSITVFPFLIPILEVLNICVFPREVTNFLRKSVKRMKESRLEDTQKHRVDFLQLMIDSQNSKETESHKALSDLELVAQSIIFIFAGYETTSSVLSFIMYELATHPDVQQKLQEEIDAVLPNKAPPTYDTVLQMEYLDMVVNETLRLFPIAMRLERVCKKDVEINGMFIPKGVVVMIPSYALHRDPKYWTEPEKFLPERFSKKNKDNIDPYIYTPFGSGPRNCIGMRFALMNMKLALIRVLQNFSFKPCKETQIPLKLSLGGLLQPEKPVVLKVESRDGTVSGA
# Outline: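 Luminescent readout of luciferin produced by CYP3A4 (20 nM) dealkylation of Luciferin-PPXE, 25 uM (its KM). NADPH-driven reaction ran 60 min at RT after 10 min compound preincubation; data scaled to 57 uM ketoconazole as 100% inhibition.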
# [9] = target: Guanine nucleotide-binding protein G(i) subunit alpha-1 (Homo sapiens) (UniProt P63096); experiment: qHTS Assay for Inhibitors of RGS12 GoLoco Motif Activity (Green Fluorophore) (AID 879); note: potency is the fitted concentration of half-maximal effect
# Chain of Guanine nucleotide-binding protein G(i) subunit alpha-1 (Homo sapiens) (P63096 whole entry, looked up): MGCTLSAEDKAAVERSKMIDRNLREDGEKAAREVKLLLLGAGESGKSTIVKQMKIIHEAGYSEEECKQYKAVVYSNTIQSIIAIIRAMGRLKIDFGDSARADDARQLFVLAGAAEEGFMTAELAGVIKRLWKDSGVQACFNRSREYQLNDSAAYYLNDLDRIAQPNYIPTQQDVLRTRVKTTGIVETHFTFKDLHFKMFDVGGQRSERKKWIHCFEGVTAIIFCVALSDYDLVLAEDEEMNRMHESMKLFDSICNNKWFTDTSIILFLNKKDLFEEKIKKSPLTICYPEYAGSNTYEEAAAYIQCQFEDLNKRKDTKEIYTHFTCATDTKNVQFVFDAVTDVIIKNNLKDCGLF
# Outline: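 A drop in FITC polarization marked displacement of the FITC-tagged RGS12 GoLoco peptide (10 nM) from Gαi1 (50 nM). Compounds were incubated 10 min at room temperature in Tris pH 7.5 buffer containing 150 mM NaCl, 0.1 mM GDP and 0.05% NP40; unlabeled peptide titration served as control.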
# [10] = target: Cytochrome P450 3A4 (Homo sapiens) (UniProt P08684); experiment: qHTS Assay for Activators of Cytochrome P450 3A4 (AID 885); note: nearly all actives have a fitted effect of over 65% in size; note: potency is the fitted concentration of half-maximal effect
# Outline: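 Human CYP3A4 dealkylates Luciferin-PPXE to luciferin, which luciferase detection converts to light. Substrate was at its KM (25uM), buffer 200mM KPO4, reaction 60 min at RT.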
structure (smiles),measurement,setting,value
NC(=O)c1ccccc1,outcome,[1],inactive
same,outcome,[2],inactive
same,outcome,[3],inactive
same,outcome,[4],inactive
same,outcome,[5],inactive
same,Potency,[6],inactive
same,Potency,[7],inactive
CC(=O)C(C)=O,outcome,[1],inactive
same,outcome,[2],inactive
same,outcome,[3],inactive
same,outcome,[4],inactive
same,outcome,[5],inactive
same,Potency,[6],inactive
same,Potency,[8],inactive
same,Potency,[7],inactive
O=C(N[C@@H](Cc1ccccc1)C(=O)CCl)OCc1ccccc1,Potency,[9],inactive
same,Potency,[10],inactive
N=C(N)SCCN,Potency,[9],inactive
same,Potency,[8],3.16 µM (active)
O=C(O)/C=C/c1ccc(O)c(O)c1,Potency,[9],inactive
same,Potency,[10],inactive
O=C1NC(=O)c2cc(Nc3ccccc3)c(Nc3ccccc3)cc21,Potency,[9],inactive
same,Potency,[8],1.58 µM (active)
O=c1[nH]c2cc(Cl)ccc2c(O)c1-c1ccc(Oc2ccccc2)cc1,Potency,[9],inactive
same,Potency,[10],inactive
Cc1cccc(C(=O)NCN2CCN(c3ccccc3C#N)CC2)c1,Potency,[9],inactive
same,Potency,[10],inactive
O=C(O)c1ccccc1Nc1ccccc1,Potency,[9],inactive
same,Potency,[10],inactive
CCCCOC(=O)NS(=O)(=O)c1sc(CC(C)C)cc1-c1ccc(Cn2c(CC)nc3c(C)cc(C)nc32)cc1,Potency,[9],inactive
same,Potency,[8],3.16 µM (active)
O=c1onc2n1-c1cc(Br)ccc1OC2,Potency,[9],inactive
same,Potency,[10],inactive
COc1cc(N)c(Cl)cc1C(=O)OCCN1CCCCC1,Potency,[9],inactive
same,Potency,[8],15.8 µM (active)
same,Potency,[10],inactive
O=C(O)C1=CCCNC1,Potency,[9],inactive
same,Potency,[8],inactive
N[C@@H](Cc1ccc(O)c(I)c1)C(=O)O,Potency,[9],inactive
same,Potency,[8],inactive
CC(C)(CO)Cc1cc(C(C)(C)C)c(O)c(C(C)(C)C)c1,Potency,[9],inactive
same,Potency,[8],2.51 µM (active)
same,Potency,[10],inactive
same,Potency,[7],inactive
Nc1ccc(-c2nc3ccc(-c4nc5ccc(N)cc5[nH]4)cc3[nH]2)cc1,Potency,[9],inactive
same,Potency,[8],0.0631 µM (active)
COc1cc2c(CCNC(C)=O)c[nH]c2cc1O,Potency,[9],inactive
same,Potency,[10],inactive
Nc1ccc(-c2ccc3ccccc3n2)cc1,Potency,[9],inactive
same,Potency,[8],3.98 µM (active)
same,Potency,[10],inactive
N#C/C(=C\c1ccc(O)c(O)c1)C(=O)NCCc1ccccc1,Potency,[9],inactive
same,Potency,[8],3.98 µM (active)
CC(C)[C@H](NC(=O)OCc1ccccc1)C(=O)N[C@H](C=O)Cc1ccccc1 (Cbz-Val-Phe-aldehyde),Potency,[9],inactive
same,Potency,[8],6.31 µM (active)
Cn1c(=O)c2[nH]c(C3CCCC3)nc2n(C)c1=O,Potency,[9],inactive
same,Potency,[8],39.8 µM (active)
Nc1ncnc2c1c(-c1ccc(Oc3ccccc3)cc1)cn2C1CCCC1,Potency,[9],inactive
same,Potency,[8],inactive
[Li+],Potency,[9],inactive
same,Potency,[10],inactive
O=C(OCCN1CCOCC1)C1(c2ccccc2)CCCCC1,Potency,[9],inactive
same,Potency,[8],3.16 µM (active) and 1.58 µM (active)
same,Potency,[10],inactive
CN(C)S(=O)(=O)c1ccc2c(c1)/C(=C/c1cc3c([nH]1)CCCC3)C(=O)N2,Potency,[9],inactive
same,Potency,[8],5.01 µM (active)
Cc1ccc([N+](=O)[O-])cc1S(=O)(=O)N(C)C,Potency,[9],inactive
same,Potency,[8],inactive
O=C(O)C1=CC(=C(c2ccc(O)c(C(=O)O)c2)c2ccc(O)c(C(=O)O)c2)C=CC1=O,Potency,[9],15.8 µM (active)
same,Potency,[8],inactive
CNCCNS(=O)(=O)c1cccc2cnccc12,Potency,[9],inactive
same,Potency,[10],inactive
c1ccc2c(c1)CC(N1CCN(c3cccc4c3OCCO4)CC1)C2,Potency,[9],inactive
same,Potency,[8],inactive
NCCCCN,Potency,[9],inactive
same,Potency,[8],inactive
O=C(O)C1=CCNCC1,Potency,[9],inactive
same,Potency,[8],inactive
CC(C)(C)c1cc(/C=C(\C#N)C(N)=S)cc(C(C)(C)C)c1O,Potency,[9],inactive
same,Potency,[8],3.98 µM (active)
same,Potency,[10],inactive
Cn1c(=O)[nH]c2ncn(C)c2c1=O,Potency,[9],inactive
same,Potency,[8],inactive
CCCCCCCCCCC/C=C\C(C)(C)/C=C\CCCC(=O)O,Potency,[9],inactive
same,Potency,[8],inactive
C=CC[C@H](N)C(=O)O,Potency,[9],inactive
same,Potency,[8],inactive
CC(C)Cn1c(=O)n(C)c(=O)c2[nH]cnc21,Potency,[9],inactive
same,Potency,[8],3.98 µM (active) and 15.8 µM (active) and 12.6 µM (active)
same,Potency,[10],inactive
c1ccc(CN2CCC3(CCCc4ccccc43)CC2)cc1,Potency,[9],inactive
same,Potency,[8],inactive
same,Potency,[10],25.1 µM (active)
same,Potency,[7],0.251 µM (active)

# Source: PubChem BioAssay (NCATS)
